# Assay results taken from PubChem BioAssay AID1159580 (chemical genetic matrix, 2015).
# The whole screen tested about 5,500 compounds, of which about 2,000 (36%) were called active. Another 18% or so got no clear call; they are omitted. The list shows a part of the results. Values without a mark were called inactive. Cut-off read from the data, not from the text of the source: active = normalized growth mostly below about 0.91 (no sharp cut-off); inconclusive = no clear call, values can overlap the other calls; inactive = mostly above about 0.92.
# Assay: chemical genetic growth profiling, strain panel (AID 1159580);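 note: tested at 20 µM; growth read once vehicle control cultures reached saturation at 30 °C; 1 = growth at the plate median or of vehicle wells; lower values mean less growth of the strain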
# Conditions: S. cerevisiae deletion strains, growth OD
# [1] = locus YAL013W, strain DEP1, hits give low values
# [2] = locus YBR229C, strain ROT2, hits give low values
# [3] = locus YDL101C, strain DUN1, hits give low values
# [4] = locus YDL134C, strain PPH21, hits give low values
# [5] = locus YDR150W, strain NUM1, hits give low values
# [6] = locus YEL061C, strain CIN8, hits give low values
# [7] = locus YGR078C, strain PAC10, hits give low values
# [8] = locus YHR030C, strain SLT2, hits give low values
# [9] = locus YHR087W, strain rtc3, hits give low values
# [10] = locus YJR043C, strain POL32, hits give low values
# [11] = locus YJR075W, strain HOC1, hits give low values
# [12] = locus YLR039C, strain RIC1, hits give low values
# [13] = locus YLR058C, strain SHM2 (second series), hits give low values
# [14] = locus YLR085C, strain ARP6, hits give low values
# [15] = locus YLR262C, strain YPT6, hits give low values
# [16] = locus YML094W, strain GIM5, hits give low values
# [17] = locus YMR219W, strain ESC1, hits give low values
# [18] = locus YMR263W, strain SAP30, hits give low values
# [19] = locus YNL153C, strain GIM3, hits give low values
# [20] = locus YNL298W, strain CLA4 (second series), hits give low values
# [21] = locus YNL322C, strain KRE1, hits give low values
# [22] = locus YNR030W, strain Alg12, hits give low values
# [23] = locus YPL055C, strain LGE1, hits give low values
# [24] = locus YPL241C, strain CIN2, hits give low values
# [25] = locus YPR135W, strain CTF4, hits give low values
smiles,measurement,setting,value
CCCS(=O)(=O)c1c(C)c(C)n(Cc2ccccc2)c1N,normalized growth,[1],1.02
same,normalized growth,[2],1.01
same,normalized growth,[3],0.972
same,normalized growth,[4],0.999
same,normalized growth,[5],1
same,normalized growth,[6],0.999
same,normalized growth,[7],1
same,normalized growth,[8],1.06
same,normalized growth,[9],1
same,normalized growth,[10],0.997
same,normalized growth,[11],0.99
same,normalized growth,[12],1.05
same,normalized growth,[13],1
same,normalized growth,[14],1.27 [resistant] (active)
same,normalized growth,[15],1.03
same,normalized growth,[16],1.04
same,normalized growth,[17],1
same,normalized growth,[18],0.999
same,normalized growth,"locus YMR307W, strain GAS1, hits give low values",1.14
same,normalized growth,[19],1
same,normalized growth,[20],1.02
same,normalized growth,[21],0.999
same,normalized growth,[22],1.02
same,normalized growth,"locus YOL006C, strain TOP1, hits give low values",1.2
same,normalized growth,[23],1.06
same,normalized growth,[24],1.1
same,normalized growth,[25],1.15
Cc1cccc(Cn2c(C)c(C)c(S(=O)(=O)c3ccccc3)c2N)c1C,normalized growth,[1],1.03
same,normalized growth,[2],1.01
same,normalized growth,[3],0.98
same,normalized growth,[4],0.978
same,normalized growth,[5],1.01
same,normalized growth,[6],0.998
same,normalized growth,[7],1.03
same,normalized growth,"locus YGR229C, strain SMI1, hits give low values",0.984
same,normalized growth,[8],0.917
same,normalized growth,[9],1.01
same,normalized growth,"locus YJL187C, strain SWE1, hits give low values",0.996
same,normalized growth,[10],1
same,normalized growth,[11],0.996
same,normalized growth,"locus YKL190W, strain CNB1, hits give low values",0.987
same,normalized growth,[12],0.803
same,normalized growth,[13],0.999
same,normalized growth,[14],1.24 [resistant] (active)
same,normalized growth,[15],0.873
same,normalized growth,[16],1.05
same,normalized growth,[17],1.01
same,normalized growth,[18],1.01
same,normalized growth,"locus YNL128W, strain TEP1, hits give low values",0.998
same,normalized growth,[19],1.04
same,normalized growth,[20],0.98
same,normalized growth,[21],1
same,normalized growth,[22],1.01
same,normalized growth,[23],1.06
same,normalized growth,[24],1.03
same,normalized growth,[25],1.16
